E coli growth-1 = E. coli V3065 growth inhibition, primary screen, counter-screen for AddAB inhibitor project, absorbance, OD600. 330,000 tested, 0.27% active. AID 449728, 2010. 18 h. inhibition, % at 11.9 µM;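 active = inhibition above the campaign's mean inhibition across all tested compounds plus 3 SD, cut at about 9.9% in these data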;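 note: uninfected addAB+ strain grown without phage in ampicillin broth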
phage Ecoli inh = growth loss of phage-infected E. coli, primary screen, RecBCD inhibitor project, absorbance, with phage, HTS. 360,000 tested, 0.26% active. inhibition, % at 11.9 µM; in the data active = inhibition above about 11%
AddAB inh = growth inhibition of E. coli expressing H. pylori AddAB, primary screen, AddAB inhibitor project, absorbance; 330,000 tested, 0.29% active; inhibition, % at 11.9 µM; in the data active = inhibition above about 12%
Tat transport = E. coli Tat export inhibitors, primary screen, MC4100, TorA-mCherry reporter, fluorescence, single point | inhibition, % at 10 µM | AID 488895, 2010 | 340,000 tested, 0.036% active;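 active = mean replicate inhibition at least 50% and at least half of replicates individually reaching 50%; inconclusive = only one of the two criteria met; inactive = neither criterion met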;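 note: exported cargo escapes ClpAP degradation while cytoplasmic cargo is degraded and loses fluorescence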
E coli growth-2 = E. coli growth inhibition, primary screen, OD600. AID 1053175, 2014. OD600 absorbance (no concentration beside the values). Escherichia coli growth, 23 h; hits give low values. 330,000 tested, 0.21% active;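 active = OD600 absorbance below the run mean of sample wells minus 3.6 SD, in any replicate, cut at about 0.56 in these data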
AI-2 QS modul = Vibrio harveyi AI-2 quorum sensing modulators, primary screen, JMH597 strain, luminescence/OD600 ratio. 300,000 tested, 0.4% active. Vibrio harveyi JMH597 AI-2 luminescence/OD600 ratio, 9 h; hits give low values; strain lacks LuxN and CqsS sensors; 0 = neutral-control median. AID 2094, 2009. activity change, % at 7.5 µM; in the data active = activity change below about -75%, passing the limit was not always enough; inconclusive = no clear call, values can overlap the other calls;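 note: luminescence divided by OD600 gain over 9 h not by final OD600 alone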
JMH597 growth rt = Vibrio harveyi growth inhibition, confirmation, counter-screen for AI-2 quorum sensing project, JMH597 strain, OD600 absorbance | shares compounds with AI-2 QS modul | 9 h; lacks LuxN and CqsS sensors | growth inhibition, % at 7.5 µM | 750 tested, 1% active | AID 2726, 2010;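 active = every replicate shows growth inhibition above 50%; inconclusive = at least half, but not all, replicates pass that cutoff; inactive = fewer than half of replicates pass it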
BB721 const-QS lum = luminescence inhibition in constitutive-on V. harveyi, confirmation, counter-screen for LuxS inhibitor project, strain BB721, luminescence readout. 750 tested, 95% active. shares compounds with AI-2 QS modul. inhibition, % at 7.5 µM. AID 2727, 2010. Vibrio harveyi BB721 luminescence, 9 h;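 active = inhibition above about 80% in every replicate, not just on average, limit read from the data; inconclusive = at least half of replicates past the limit, but not all; inactive = fewer than half of replicates past the limit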
BB721 growth = growth inhibition of V. harveyi BB721, confirmation, cytotoxicity control for AI-2 quorum sensing inhibitors, strain BB721, absorbance OD600 | shares compounds with AI-2 QS modul | Vibrio harveyi BB721 growth, 9 h | growth inhibition, % at 7.5 µM | 750 tested, 3% active;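 active = every replicate shows growth inhibition above 50%; inconclusive = at least half but not all replicates above 50% inhibition; inactive = under half of replicates above 50% inhibition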
AI-2 QS JMH597 = Vibrio harveyi AI-2 signaling luminescence modulation – JMH597 strain, confirmation | shares compounds with AI-2 QS modul | Vibrio harveyi JMH597 AI-2 quorum sensing luminescence, 9 h; luxN and CqsS knockout, AI-2 only | inhibition, % at 7.5 µM | 750 tested, 97% active;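 active = every replicate shows more than 75% inhibition of signal versus neutral control wells; inconclusive = half to three quarters of replicates exceed 75% inhibition; inactive = fewer than half of replicates exceed 75% inhibition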
Each line names hits and unclear results; the compound was inactive in the other large screens (follow-up assays come after a bar, where shown). In the library only some 0.79% were active in any assay of this set; here they are far more common.

CCc1nnc(NC(=O)CSc2nnc(COc3cccc(C)c3)o2)s1	AI-2 QS modul -90 | JMH597 growth rt inactive | BB721 const-QS lum 96 | BB721 growth inactive | AI-2 QS JMH597 98
CC1CC1C(=O)Nc1nc(-c2ccc(Cl)s2)cs1 (configuration not stated)	none
O=C(CCl)NN1C(=O)NC(c2ccccc2)(c2ccccc2)C1=O	AI-2 QS modul -95 | JMH597 growth rt inactive | BB721 const-QS lum 98 | BB721 growth inactive | AI-2 QS JMH597 98
C#CCOCCOCCOCCNc1nc(N2CCOCC2)nc(N2CCN(C(=O)C(C(C)CC)n3cc(C(N)CO)nn3)CC2)n1 (configuration not stated)	none (no result: E coli growth-1, phage Ecoli inh, AddAB inh, Tat transport, AI-2 QS modul)
CO/N=C\CC(=O)Nc1ccc(Oc2ccccc2)cc1	AI-2 QS modul -80 (no result: E coli growth-2) | JMH597 growth rt inactive | BB721 const-QS lum 84 | BB721 growth inactive | AI-2 QS JMH597 91
c1ccc2oc(SCc3cn4ccccc4n3)nc2c1	AI-2 QS modul -78 | JMH597 growth rt inactive | BB721 const-QS lum 92 | BB721 growth inactive | AI-2 QS JMH597 95
O=C(O)CCC(=O)Nc1nnc(C(F)(F)F)s1	none (no result: AI-2 QS modul)
O=C(COC(=O)C1CC1)Nc1ccc(Oc2ccccc2)cc1	AI-2 QS modul -82 | JMH597 growth rt inactive | BB721 const-QS lum 89 | BB721 growth inactive | AI-2 QS JMH597 94
CC(=NNC(=O)c1c(Br)c(C)nn1C)c1cccc(NC(=O)c2ccccc2C)c1	none (no result: E coli growth-1, phage Ecoli inh, AddAB inh, Tat transport, AI-2 QS modul)
O=[N+]([O-])c1ccc(N/N=C/c2cccc(O)c2O)cc1	AI-2 QS modul -82 (no result: E coli growth-2) | JMH597 growth rt inactive | BB721 const-QS lum 93 | BB721 growth inactive | AI-2 QS JMH597 96
Cc1cc(C(=O)NC(c2ccccc2)[C@]2(C)CC2C(C)C(=O)Nc2ccc3ccccc3c2)no1 (some centres not stated)	none (no result: E coli growth-1, phage Ecoli inh, AddAB inh, Tat transport, AI-2 QS modul)
COc1ccc(Cl)cc1N(CC(=O)N1CCCC1)S(C)(=O)=O	AI-2 QS modul inconclusive | JMH597 growth rt inactive | BB721 const-QS lum inactive | BB721 growth inactive | AI-2 QS JMH597 inactive
N#CC1N(Cc2ccccc2)C(=O)C2CC3C=CC21O3 (configuration not stated)	none (no result: E coli growth-1, phage Ecoli inh, AddAB inh, Tat transport, AI-2 QS modul)
c1ccc(-c2noc(CSc3nc4ccccc4o3)n2)cc1	AI-2 QS modul inconclusive | JMH597 growth rt inactive | BB721 const-QS lum 87 | BB721 growth inactive | AI-2 QS JMH597 94
CCCOC(=O)C1C2C=C[C@]3(CN(C(C)c4ccc(OC)cc4)C(=O)C13)O2 (some centres not stated)	none (no result: E coli growth-1, phage Ecoli inh, AddAB inh, Tat transport, AI-2 QS modul)
COc1ccc(Cl)cc1CN1CCOCC1	none
COC(=O)C1=C(C(=O)OC)C2N(Cc3ccccc3)c3ccccc3[C@@]23CC(C(=O)OC)N(C(=O)c2cccs2)C3=N1 (some centres not stated)	none (no result: E coli growth-1, phage Ecoli inh, AddAB inh, Tat transport, AI-2 QS modul)
COc1ccc(C2CC(=O)C=C(c3cc(C)ccc3OC)C2)cc1 (configuration not stated)	none (no result: E coli growth-1, phage Ecoli inh, AddAB inh, Tat transport, AI-2 QS modul)
O=C1CCN(CCc2ccccc2)CCN1C(CSc1ccccc1)Cc1ccccc1 (configuration not stated)	none (no result: E coli growth-1, phage Ecoli inh, AddAB inh, Tat transport, AI-2 QS modul)
N#CC(=C(O)CN1CCOCC1)c1nc(-c2ccccc2)cs1	none (no result: E coli growth-1, phage Ecoli inh, AddAB inh, Tat transport, AI-2 QS modul)
c1ccc(OCCSc2nc3ccccc3o2)cc1	AI-2 QS modul -80 | JMH597 growth rt inactive | BB721 const-QS lum 94 | BB721 growth inactive | AI-2 QS JMH597 96
COc1cc(NC(=O)Cn2ncc(Cl)c(Cl)c2=O)c(C)cc1[N+](=O)[O-]	AI-2 QS modul -80 (no result: E coli growth-1, AddAB inh) | JMH597 growth rt inactive | BB721 const-QS lum 93 | BB721 growth inactive | AI-2 QS JMH597 94
CC(=NNC(=O)COc1ccc(C)cc1[N+](=O)[O-])c1ccc2c(c1)OCCO2	none (no result: E coli growth-1, phage Ecoli inh, AddAB inh, Tat transport, AI-2 QS modul)
Cc1ccc(NS(=O)(=O)c2ccc(NC(=O)c3cccs3)cc2)c(C)c1	none
CCCCCC(=O)NC(=S)Nc1ccc2oc(=O)ccc2c1	AI-2 QS modul -90 | JMH597 growth rt inactive | BB721 const-QS lum 99 | BB721 growth inactive | AI-2 QS JMH597 98

Source: PubChem (several laboratories)
